Data as given in the supplement of paper PMC10849652.
The full data set covers some 7,900 targets. This sample favours those with a hit. About 0.6% of all pairs of compound and target were hits. A number with no mark means an inactive call.

What was measured:
Assay in all cases: log2 fold change, soluble protein after heating vs DMSO (PISA); higher = thermal stabilisation; K562 cells, 10 uM, 30 min; active = over 0.2 and 3.5 SD of the protein, either way, in both replicates (recomputed)
bafetinib = compound: Cc1ccc(NC(=O)c2ccc(CN3CC[C@H](N(C)C)C3)c(C(F)(F)F)c2)cc1Nc1nccc(-c2cncnc2)n1 [bafetinib]
How it was run: (§1)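 Quantification of soluble protein used TMTpro 16plex LC-MS/MS, with channel sums equalised. Samples were the supernatant after 21,000xg for 90 min of pooled aliquots from K562 cells (2×10^6 cells/mL) treated with 10 μM compound for 30 min, heated for 3 min over 48°C-58°C, and extracted in PBS with 0.5% NP-40 at 4°C. Values, from duplicates, describe thermal stability against control samples on a log2 fold-change scale.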

[1] = compound: Cc1cccc(CC(=O)N2CCc3c2ccc(-c2cn(C)c4ncnc(N)c24)c3F)n1
How it was run: as §1

nilotinib = compound: Cc1cn(-c2cc(NC(=O)c3ccc(C)c(Nc4nccc(-c5cccnc5)n4)c3)cc(C(F)(F)F)c2)cn1 [nilotinib]
How it was run: as §1

[2] = compound: Cc1nc(Nc2n[nH]c3c2CN(C(=O)N[C@H](CN(C)C)c2ccccc2)C3(C)C)c2sccc2n1
How it was run: as §1

dasatinib = compound: Cc1nc(Nc2ncc(C(=O)Nc3c(C)cccc3Cl)s2)cc(N2CCN(CCO)CC2)n1 [dasatinib]
How it was run: as §1

[3] = compound: Cc1ncc(-c2ccnc(Nc3ccc(S(C)(=O)=O)cc3)n2)n1C(C)C
How it was run: as §1

[4] = compound: Cn1cc(-c2ccc3c(c2)CCN3C(=O)Cc2cccc(C(F)(F)F)c2)c2c(N)ncnc21
How it was run: as §1

[5] = compound: Cn1cc(-c2ccc3nnc(C(F)(F)c4ccc5ncccc5c4)n3n2)cn1
How it was run: as §1

tipifarnib = compound: Cn1cncc1[C@@](N)(c1ccc(Cl)cc1)c1ccc2c(c1)c(-c1cccc(Cl)c1)cc(=O)n2C [tipifarnib]
How it was run: as §1

mubritinib = compound: FC(F)(F)c1ccc(/C=C/c2nc(COc3ccc(CCCCn4ccnn4)cc3)co2)cc1 [mubritinib]
How it was run: as §1

Chain of UniProt P51692 (P51692 whole entry, looked up): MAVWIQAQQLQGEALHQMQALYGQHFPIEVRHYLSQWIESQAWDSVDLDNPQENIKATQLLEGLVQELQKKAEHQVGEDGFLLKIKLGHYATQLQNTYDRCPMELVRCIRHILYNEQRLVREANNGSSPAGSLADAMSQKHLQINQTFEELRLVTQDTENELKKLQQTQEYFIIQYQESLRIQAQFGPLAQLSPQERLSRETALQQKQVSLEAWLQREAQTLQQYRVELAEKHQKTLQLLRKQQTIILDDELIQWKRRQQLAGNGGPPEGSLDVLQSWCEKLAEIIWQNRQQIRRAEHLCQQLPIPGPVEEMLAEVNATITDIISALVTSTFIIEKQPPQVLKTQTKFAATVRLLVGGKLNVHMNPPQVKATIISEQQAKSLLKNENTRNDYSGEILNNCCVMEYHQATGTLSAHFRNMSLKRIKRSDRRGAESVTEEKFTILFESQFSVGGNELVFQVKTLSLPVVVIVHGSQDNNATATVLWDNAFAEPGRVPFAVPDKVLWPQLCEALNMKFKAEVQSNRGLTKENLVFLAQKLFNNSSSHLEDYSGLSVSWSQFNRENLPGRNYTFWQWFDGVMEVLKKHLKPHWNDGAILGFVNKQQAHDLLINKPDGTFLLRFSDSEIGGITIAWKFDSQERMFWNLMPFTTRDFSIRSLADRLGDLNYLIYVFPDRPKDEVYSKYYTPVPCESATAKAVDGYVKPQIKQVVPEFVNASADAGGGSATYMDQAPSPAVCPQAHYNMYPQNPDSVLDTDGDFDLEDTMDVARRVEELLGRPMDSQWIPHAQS
Chain of UniProt Q9UBP0 (Q9UBP0 whole entry, looked up): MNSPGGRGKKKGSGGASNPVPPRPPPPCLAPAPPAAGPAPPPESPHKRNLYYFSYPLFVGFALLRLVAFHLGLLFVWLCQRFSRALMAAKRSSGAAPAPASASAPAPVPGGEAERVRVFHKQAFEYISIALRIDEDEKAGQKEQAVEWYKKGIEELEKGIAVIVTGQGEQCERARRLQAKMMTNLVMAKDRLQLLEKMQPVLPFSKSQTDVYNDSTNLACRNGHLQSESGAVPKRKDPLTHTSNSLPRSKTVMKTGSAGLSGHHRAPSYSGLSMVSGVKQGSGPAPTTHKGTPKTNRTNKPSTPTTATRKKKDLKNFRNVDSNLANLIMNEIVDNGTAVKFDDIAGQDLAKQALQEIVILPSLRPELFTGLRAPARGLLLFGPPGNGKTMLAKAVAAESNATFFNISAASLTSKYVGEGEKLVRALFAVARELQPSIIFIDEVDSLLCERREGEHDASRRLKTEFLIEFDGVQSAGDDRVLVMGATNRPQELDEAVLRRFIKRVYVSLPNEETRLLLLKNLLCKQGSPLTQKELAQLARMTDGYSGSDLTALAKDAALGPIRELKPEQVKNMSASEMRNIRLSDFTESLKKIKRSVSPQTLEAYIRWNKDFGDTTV
Chain of UniProt Q15527 (Q15527 whole entry, looked up): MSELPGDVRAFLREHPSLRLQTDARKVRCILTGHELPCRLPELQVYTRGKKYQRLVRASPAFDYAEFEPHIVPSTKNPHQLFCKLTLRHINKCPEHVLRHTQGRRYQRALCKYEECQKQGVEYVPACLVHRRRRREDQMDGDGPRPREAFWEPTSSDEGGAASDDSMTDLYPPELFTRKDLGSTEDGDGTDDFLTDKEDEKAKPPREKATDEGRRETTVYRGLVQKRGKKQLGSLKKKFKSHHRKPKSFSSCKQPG
Chain of UniProt Q8N1S5 (Q8N1S5 whole entry, looked up): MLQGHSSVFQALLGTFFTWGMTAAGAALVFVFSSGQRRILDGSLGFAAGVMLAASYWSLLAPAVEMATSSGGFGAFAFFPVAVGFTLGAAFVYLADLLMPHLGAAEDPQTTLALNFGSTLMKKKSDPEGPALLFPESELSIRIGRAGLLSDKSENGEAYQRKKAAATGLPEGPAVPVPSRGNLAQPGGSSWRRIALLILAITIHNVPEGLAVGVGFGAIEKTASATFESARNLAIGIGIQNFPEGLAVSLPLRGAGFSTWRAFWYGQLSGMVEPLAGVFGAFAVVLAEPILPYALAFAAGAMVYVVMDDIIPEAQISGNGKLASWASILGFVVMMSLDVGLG
Chain of UniProt Q9BTW9 (Q9BTW9 whole entry, looked up): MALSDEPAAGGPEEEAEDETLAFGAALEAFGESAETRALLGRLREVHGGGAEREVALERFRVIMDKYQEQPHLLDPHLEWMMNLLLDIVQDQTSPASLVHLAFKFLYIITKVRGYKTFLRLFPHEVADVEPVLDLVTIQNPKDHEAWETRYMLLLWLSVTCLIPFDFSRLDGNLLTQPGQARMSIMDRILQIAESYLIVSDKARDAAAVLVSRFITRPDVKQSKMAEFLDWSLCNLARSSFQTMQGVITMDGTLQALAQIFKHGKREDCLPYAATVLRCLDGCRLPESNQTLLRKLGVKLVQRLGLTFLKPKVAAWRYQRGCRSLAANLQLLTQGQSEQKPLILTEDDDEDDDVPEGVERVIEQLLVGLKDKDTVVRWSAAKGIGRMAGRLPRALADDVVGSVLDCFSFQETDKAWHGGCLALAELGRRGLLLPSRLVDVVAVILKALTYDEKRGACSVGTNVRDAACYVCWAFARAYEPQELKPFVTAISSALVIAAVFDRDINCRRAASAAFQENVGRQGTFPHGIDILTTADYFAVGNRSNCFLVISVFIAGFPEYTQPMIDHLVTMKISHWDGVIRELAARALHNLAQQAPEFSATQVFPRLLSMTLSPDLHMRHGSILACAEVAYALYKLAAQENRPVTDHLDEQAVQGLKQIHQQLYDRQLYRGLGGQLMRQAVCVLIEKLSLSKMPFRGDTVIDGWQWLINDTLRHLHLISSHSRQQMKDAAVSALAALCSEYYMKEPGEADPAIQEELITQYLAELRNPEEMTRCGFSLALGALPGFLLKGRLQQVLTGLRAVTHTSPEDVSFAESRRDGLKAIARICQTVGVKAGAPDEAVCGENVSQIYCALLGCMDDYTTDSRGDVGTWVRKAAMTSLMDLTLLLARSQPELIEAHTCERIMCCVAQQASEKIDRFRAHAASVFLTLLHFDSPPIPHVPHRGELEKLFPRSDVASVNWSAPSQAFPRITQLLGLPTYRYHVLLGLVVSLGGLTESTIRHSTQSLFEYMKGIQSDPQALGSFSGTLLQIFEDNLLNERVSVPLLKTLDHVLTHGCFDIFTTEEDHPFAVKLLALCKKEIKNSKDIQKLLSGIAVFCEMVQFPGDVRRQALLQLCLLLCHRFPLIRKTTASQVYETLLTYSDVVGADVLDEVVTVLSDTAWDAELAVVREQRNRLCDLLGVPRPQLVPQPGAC
Chain of UniProt Q4KMP7 (Q4KMP7 whole entry, looked up): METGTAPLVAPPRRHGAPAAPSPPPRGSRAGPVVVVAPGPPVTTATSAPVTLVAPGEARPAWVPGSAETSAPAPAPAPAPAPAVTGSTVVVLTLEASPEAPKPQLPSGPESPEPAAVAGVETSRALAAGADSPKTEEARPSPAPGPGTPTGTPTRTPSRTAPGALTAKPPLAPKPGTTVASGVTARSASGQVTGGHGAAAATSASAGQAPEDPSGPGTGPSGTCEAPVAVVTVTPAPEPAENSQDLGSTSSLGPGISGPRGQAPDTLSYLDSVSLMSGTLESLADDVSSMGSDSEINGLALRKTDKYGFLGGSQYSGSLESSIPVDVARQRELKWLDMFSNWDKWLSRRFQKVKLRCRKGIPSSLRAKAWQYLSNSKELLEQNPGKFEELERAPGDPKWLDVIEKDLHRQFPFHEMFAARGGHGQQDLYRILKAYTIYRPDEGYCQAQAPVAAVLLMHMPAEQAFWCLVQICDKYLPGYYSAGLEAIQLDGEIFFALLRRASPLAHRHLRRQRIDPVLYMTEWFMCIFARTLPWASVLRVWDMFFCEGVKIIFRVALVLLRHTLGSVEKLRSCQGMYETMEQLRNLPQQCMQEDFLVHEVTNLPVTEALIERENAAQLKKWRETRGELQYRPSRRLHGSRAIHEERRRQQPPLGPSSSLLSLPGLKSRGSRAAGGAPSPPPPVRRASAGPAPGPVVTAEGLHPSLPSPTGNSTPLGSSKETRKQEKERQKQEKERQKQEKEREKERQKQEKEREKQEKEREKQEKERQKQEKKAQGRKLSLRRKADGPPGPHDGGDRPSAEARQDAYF
Chain of UniProt Q9UKI8 (Q9UKI8 whole entry, looked up): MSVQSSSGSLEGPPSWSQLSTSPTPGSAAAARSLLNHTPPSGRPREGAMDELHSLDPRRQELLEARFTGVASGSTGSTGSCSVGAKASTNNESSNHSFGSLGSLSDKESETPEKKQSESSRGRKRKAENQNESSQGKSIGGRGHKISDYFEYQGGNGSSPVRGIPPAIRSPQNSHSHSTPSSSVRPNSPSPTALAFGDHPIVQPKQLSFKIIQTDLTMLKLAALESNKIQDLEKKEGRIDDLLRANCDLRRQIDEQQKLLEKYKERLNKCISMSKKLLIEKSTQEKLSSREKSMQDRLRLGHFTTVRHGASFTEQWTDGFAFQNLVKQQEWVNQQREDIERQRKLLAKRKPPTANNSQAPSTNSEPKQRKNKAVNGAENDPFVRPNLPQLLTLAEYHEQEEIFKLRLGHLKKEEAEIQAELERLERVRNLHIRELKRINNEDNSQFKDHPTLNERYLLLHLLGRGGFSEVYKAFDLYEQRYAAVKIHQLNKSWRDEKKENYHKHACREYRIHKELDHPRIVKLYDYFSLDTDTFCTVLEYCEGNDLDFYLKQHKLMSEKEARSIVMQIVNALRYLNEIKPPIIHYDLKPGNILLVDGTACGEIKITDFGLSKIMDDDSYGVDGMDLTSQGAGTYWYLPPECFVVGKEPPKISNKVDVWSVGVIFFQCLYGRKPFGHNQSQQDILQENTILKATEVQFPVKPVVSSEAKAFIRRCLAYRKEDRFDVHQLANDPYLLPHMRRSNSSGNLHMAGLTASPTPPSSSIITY
Chain of UniProt Q5JUR7 (Q5JUR7 whole entry, looked up): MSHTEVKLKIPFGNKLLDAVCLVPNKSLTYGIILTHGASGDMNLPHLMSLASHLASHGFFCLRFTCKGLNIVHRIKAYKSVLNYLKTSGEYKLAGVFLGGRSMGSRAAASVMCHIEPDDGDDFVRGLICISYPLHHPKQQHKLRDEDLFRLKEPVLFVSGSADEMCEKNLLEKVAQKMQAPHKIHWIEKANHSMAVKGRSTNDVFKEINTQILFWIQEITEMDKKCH

Row | Target | log2 fold change (bafetinib) | log2 fold change [1] | log2 fold change (nilotinib) | log2 fold change [2] | log2 fold change (dasatinib) | log2 fold change [3] | log2 fold change [4] | log2 fold change [5] | log2 fold change (tipifarnib) | log2 fold change (mubritinib)
1 | STAT6 (UniProt P42226) | 0.027 | 0.502 (active) | -0.082 | -0.181 | -0.115 | 0.155 | -0.099 | -0.042 | -0.164 | 0.179
2 | TEX30 (UniProt Q5JUR7) | -0.01 | -0.053 | -0.147 | -0.095 | -0.2 | -0.016 | 0.084 | -0.004 | -0.18 | 0.033
3 | SLC25A36 (UniProt Q96CQ1) | -0.049 | -0.003 | -0.01 | 0.182 | -0.136 | -0.138 | 0.033 | -0.004 | -0.075 | -0.078
4 | SPAG9 (UniProt O60271) | -0.056 | -0.014 | -0.039 | -0.074 | -0.076 | 0.015 | -0.018 | 0.012 | -0.005 | 0.054
5 | STX17 (UniProt P56962) | -0.049 | -0.028 | 0.028 | -0.057 | -0.027 | -0.051 | 0.071 | 0.002 | -0.012 | 0.074
6 | SMAD2 (UniProt Q15796) | -0.019 | -0.037 | -0.085 | -0.123 | -0.13 | -0.14 | 0.023 | 0.057 | 0.012 | 0.022
7 | SNX1 (UniProt Q13596) | -0.149 | 0.146 | -0.133 | 0 | -0.191 | -0.45 (active) | 0.07 | -0.028 | -0.002 | 0.057
8 | SURF2 (UniProt Q15527) | -0.103 | 0.039 | 0.054 | -0.048 | -0.02 | 0.082 | -0.012 | 0.053 | 0.034 | -0.013
9 | STK39 (UniProt Q9UEW8) | -0.09 | 0 | -0.076 | -0.028 | -0.108 | -0.016 | -0.008 | -0.032 | -0.031 | -0.083
10 | SP1 (UniProt P08047) | -0.041 | -0.006 | 0.005 | -0.003 | -0.005 | -0.02 | -0.018 | 0.091 | 0.01 | -0.023
11 | TFB2M (UniProt Q9H5Q4) | -0.046 | 0.008 | -0.043 | -0.024 | -0.099 | 0.009 | 0.012 | -0.004 | -0.132 | -0.039
12 | SRI (UniProt P30626) | -0.001 | 0.062 | 0.017 | 0.001 | 0.04 | -0.036 | 0.113 | 0.328 | -0.072 | 0.01
13 | TGFBI (UniProt Q15582) | -0.241 | 0.148 | -0.099 | 0.054 | -0.04 | 0.167 | 0.197 | 0.098 | -0.063 | -0.02
14 | SPCS2 (UniProt Q15005) | -0.057 | 0.003 | 0.014 | -0.034 | 0 | 0 | 0.053 | 0.025 | -0.035 | 0.037
15 | SPAST (UniProt Q9UBP0) | -0.015 | -0.057 | -0.05 | -0.054 | -0.246 (active) | 0.026 | 0.099 | -0.022 | -0.065 | 0.036
16 | SSR4 (UniProt P51571) | -0.011 | -0.057 | -0.001 | 0.021 | -0.028 | -0.005 | 0.067 | 0.026 | -0.063 | 0.003
17 | TBCD (UniProt Q9BTW9) | -0.064 | 0.029 | -0.101 | -0.078 | -0.086 | -0.025 | 0.007 | 0.025 | -0.038 | -0.039
18 | TBK1 (UniProt Q9UHD2) | -0.035 | -0.024 | -0.114 | 0.911 (active) | -0.096 | 0.012 | 0.055 | -0.002 | -0.103 | -0.038
19 | STAT5B (UniProt P51692) | -0.056 | 0.109 | -0.218 | -0.432 | -0.443 (active) | 0.162 | 0.07 | 0.08 | -0.163 | 0.308
20 | SUCLG1 (UniProt P53597) | -0.065 | -0.01 | -0.077 | 0.029 | -0.025 | -0.008 | 0.027 | 0.078 | -0.008 | -0.273 (active)
21 | TLK1 (UniProt Q9UKI8) | -0.071 | 0 | -0.073 | -0.399 (active) | -0.028 | 0.007 | 0.06 | 0.026 | 0.01 | 0.011
22 | THADA (UniProt Q6YHU6) | 0 | 0.027 | -0.068 | 0.045 | -0.15 | -0.028 | 0.098 | 0.055 | -0.1 | 0.123
23 | SLC39A11 (UniProt Q8N1S5) | -0.13 | -0.043 | -0.028 | 0.001 | 0.058 | 0.248 | 0.128 | 0.002 | 0.048 | -0.005
24 | SPTBN1 (UniProt Q01082) | 0.064 | -0.017 | -0.01 | -0.145 | -0.043 | 0.054 | -0.009 | -0.007 | -0.045 | -0.075
25 | SLC30A7 (UniProt Q8NEW0) | -0.169 | -0.094 | -0.16 | 0.052 | 0.04 | 0.003 | 0.048 | -0.026 | 0.023 | 0.107
26 | TBC1D10B (UniProt Q4KMP7) | -0.01 | 0.022 | 0.013 | -0.09 | -0.064 | -0.149 | 0.07 | 0 | 0.039 | 0.013
27 | ST3GAL2 (UniProt Q16842) | 0.092 | -0.008 | 0.191 | -0.042 | 0.179 | 0.081 | -0.039 | -0.022 | 0.076 | -0.026
28 | SRRM2 (UniProt Q9UQ35) | 0.068 | 0.044 | 0.02 | -0.936 (active) | 0.079 | -0.261 | 0.048 | 0.022 | 0.077 | 0.035
29 | SLC25A4 (UniProt P12235) | -0.027 | -0.097 | -0.004 | -0.03 | 0.033 | -0.014 | 0.022 | -0.005 | 0.026 | -0.024
